An excerpt weighted towards active compounds, which were near 4.5% of everything screened.
PrPC surface inh: inhibitors of human cell surface prion protein PrPC, primary screen, cell-based, TR-FRET; Major prion protein (Homo sapiens), P04156; TR-FRET read-out; inhibition, % at 13.8 µM; 0.43% of 370,000 active; in the data active = inhibition above about 24%; also: 0% = median of the test wells and 100% = reference compound wells
BJeLR viability: MLPCN primary cell-based screen for lethality selective to Ras in HRASV12 cells; BJeLR (HRASV12) viability, CellTiter-Glo ATP luminescence, 48 h; inhibition, % (concentration not given with the values); 0.17% of 300,000 active; AID 1554, 2009; in the data active = inhibition above about 50%
GDH-TPI counter-1: GDH-TPI coupling enzyme inhibitors, primary screen, artefact control for M. tuberculosis FBA inhibitor project, biochemical, absorbance, full deck; GDH-TPI coupled enzyme counterscreen, NADH absorbance; inhibition, % at 4.8 µM; 1.2% of 360,000 active; in the data active = inhibition above about 30%;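 also: 0% = DMSO wells and 100% = wells lacking the enzyme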
PfHsp40 rescue: rescue of yeast from PfHsp40 toxicity, primary screen, S. cerevisiae, ATP luminescence; growth rescue, % at 12.5 µM; S. cerevisiae expressing PfHsp40, growth rescue; AID 504582, 2011; 0.68% of 340,000 active; in the data active = growth rescue above about 28%, passing the limit was not always enough;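 also: yeast W303a lacking pdr1 and pdr3 grown in galactose medium; growth measured after three days at 30 °C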
PrP 5UTR inh: inhibition of PrP 5' UTR reporter expression; AID 488862, 2010; cell-based PrP 5' UTR mRNA reporter, plate reader; 0.35% of 340,000 active; inhibition, % (test concentration not listed); in the data active = inhibition above about 52%; also: 0 = median of the neutral control wells
FBA Mtb inh: Mtb FBA enzyme inhibitors, primary screen, biochemical, fluorescence, strain H37Rv. Fructose-bisphosphate aldolase (Mycobacterium tuberculosis (strain ATCC 25618 / H37Rv)), …. purified M. tuberculosis FBA, fluorescence read-out. inhibition, % at 1 µM. 2.3% of 360,000 active;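 also: 0% = vehicle and 100% = reference inhibitor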
Target sequence (P9WQA3 whole entry, looked up): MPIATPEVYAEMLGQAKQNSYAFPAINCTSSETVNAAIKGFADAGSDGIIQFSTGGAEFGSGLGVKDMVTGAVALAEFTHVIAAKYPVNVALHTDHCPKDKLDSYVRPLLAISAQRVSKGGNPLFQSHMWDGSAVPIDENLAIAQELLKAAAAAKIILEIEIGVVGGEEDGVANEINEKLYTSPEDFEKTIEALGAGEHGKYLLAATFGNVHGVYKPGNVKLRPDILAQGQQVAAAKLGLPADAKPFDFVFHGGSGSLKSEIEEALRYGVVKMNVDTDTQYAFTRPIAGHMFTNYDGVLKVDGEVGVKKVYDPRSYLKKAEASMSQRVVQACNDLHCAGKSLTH
Mtb FBA confirm: M. tuberculosis aldolase blockers, biochemical, fluorescence, strain H37Rv, confirmation; shares compounds with FBA Mtb inh; purified M. tuberculosis FBA, fluorescence read-out; inhibition, % at 1 µM; 78% of 5,600 active; AID 651616, 2012;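 also: 0% = vehicle wells and 100% = reference inhibitor wells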
GDH-TPI counter-2: GDH-TPI coupling enzyme inhibitors, artefact control for M. tuberculosis FBA inhibitor project, biochemical, fluorescence, high throughput. 81% of 5,600 active. AID 652141, 2013. inhibition, % at 1 µM. shares compounds with FBA Mtb inh. GDH-TPI coupled enzyme counterscreen; in the data active = inhibition above about 10%
GDH-TPI dose: GDH-TPI coupling enzyme inhibitors, dose response, artefact control for M. tuberculosis FBA inhibitor project, biochemical, fluorescence, IC50. 79% of 170 active. AID 652145, 2013. shares compounds with FBA Mtb inh. IC50, µM. GDH-TPI coupled enzyme assay, artifact counterscreen; call rule not given here
* marks the source's active call; other numbers are inactive results. Rule as the data show it, unless noted: active = inhibition above about 27%; inactive = the rest.

How did Cc1cc(C)c2nc(-c3cccnc3)cc(C(=O)NC(C)c3cnn(C)c3C)c2c1 (stereo not given) do in these assays?
PrPC surface inh: -4; BJeLR viability: -3; GDH-TPI counter-1: 6; PfHsp40 rescue: -1; PrP 5UTR inh: -7; FBA Mtb inh: 40*; Mtb FBA confirm: active; GDH-TPI counter-2: 169*

What do the screens show for `Cn1c(=O)c2cc3ccccc3nc2n(C)c1=O`?
PrPC surface inh: -4; BJeLR viability: -1; GDH-TPI counter-1: 13; PfHsp40 rescue: 0; PrP 5UTR inh: -10; FBA Mtb inh: 36*; Mtb FBA confirm: 59*; GDH-TPI counter-2: 51*

How did Cc1cc(N2CCCCC2)nc2ccc(NC(=O)CCC(=O)NCCC(C)C)cc12 do in these assays?
PrPC surface inh: -3; BJeLR viability: -11; GDH-TPI counter-1: 2; PfHsp40 rescue: 0; PrP 5UTR inh: -33; FBA Mtb inh: 54*; Mtb FBA confirm: -5; GDH-TPI counter-2: -4

What do the screens show for `O=C(NC1CCCCC1)C1c2ccccc2OCC(=O)N1Cc1ccccc1` (stereo not given)?
PrPC surface inh: -2

Results for CCN(CC)C(=O)O[C@H]1CC[C@@]23CCCN2C(=O)CCC[C@H]3C1 ?
PrPC surface inh: -2

What do the screens show for `Cc1ccnc(NS(=O)(=O)c2ccc(-n3cccn3)cc2)c1`?
PrPC surface inh: 3; BJeLR viability: 5; GDH-TPI counter-1: 4; PfHsp40 rescue: 0; PrP 5UTR inh: -11; FBA Mtb inh: 5

Results for CCOc1ccccc1/C=C/c1nc2ccccc2[nH]c1=O ?
PrPC surface inh: -12; BJeLR viability: 6; GDH-TPI counter-1: 28; PfHsp40 rescue: -1; PrP 5UTR inh: -8; FBA Mtb inh: 43*; Mtb FBA confirm: 0; GDH-TPI counter-2: 0

How did O=S(=O)(N[C@@H]1CCCC[C@H]1N1CCOCC1)c1ccc(Cl)cc1 do in these assays?
PrPC surface inh: 0

How did Cc1oc2cc(O)ccc2c(=O)c1Oc1ccccc1Br do in these assays?
PrPC surface inh: 1; BJeLR viability: -6; GDH-TPI counter-1: 18; PfHsp40 rescue: 0; PrP 5UTR inh: -10; FBA Mtb inh: 96*; Mtb FBA confirm: 6; GDH-TPI counter-2: -1

Results for CCOc1ccc2c(c1)c(N=NC(=N)N)c(O)n2C ?
PrPC surface inh: -14; BJeLR viability: 0; GDH-TPI counter-1: 17; PfHsp40 rescue: -1; PrP 5UTR inh: -32; FBA Mtb inh: -7

Results for COCCn1c(SCC(=O)N2CCCCC2)nc2c(c1=O)SCC2 ?
PrPC surface inh: 1; BJeLR viability: 0; GDH-TPI counter-1: 13; PfHsp40 rescue: -1; PrP 5UTR inh: -23; FBA Mtb inh: 41*; Mtb FBA confirm: 18; GDH-TPI counter-2: 6; GDH-TPI dose: >10

Results for O=C(NCc1cccnc1)c1cnc2n(c1=O)CCS2 ?
PrPC surface inh: -1; BJeLR viability: -4; GDH-TPI counter-1: -1; PfHsp40 rescue: 4; PrP 5UTR inh: -14; FBA Mtb inh: 2

Results for CC(Oc1ccccc1)C(=O)N1CCN(c2ccc(N3CCCCCC3)nn2)CC1 (stereo not given) ?
PrPC surface inh: -11; BJeLR viability: -12; GDH-TPI counter-1: 10; PfHsp40 rescue: 0; PrP 5UTR inh: -33; FBA Mtb inh: 16
